Most compounds without a hit are left out; they make up all but 2.5% or so of the library.
L3MBTL1 inh – blocks human L3MBTL1 | Potency, µM (highest dose often 57.1 µM), for inactives: at the top dose activity, negative = inhibition, usual class: inhibitors | Q9Y468 | 0.66% of 230,000 active | AlphaScreen L3MBTL1–H3K9me1 peptide binding | AID 485360; also: % is scaled to controls: 0 for no effect and ±100 for the full control effect; nearly all actives have a fitted effect of over 60% in size
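L3MBTL1 (50 nM) pre-complexed 30 min with biotinylated H3(1-15)K9me1 peptide (75 nM), then compounds added for 30 min at room temperature; AlphaScreen streptavidin donor/nickel chelate acceptor beads (10 ug/mL final) read after 30 min dark incubation.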
POLB inh – blocks human DNA polymerase beta activity; P06746; Pol beta primer extension/strand displacement, fluorescence kinetic; Potency, µM (top dose mostly 114 µM), for the others: at the top dose activity change, negative = inhibition, hits mostly inhibitors; 1.3% of 340,000 active; also: % is scaled to controls: 0 for no effect and ±100 for the full control effect
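Reaction started by 50 nM substrate onto compound-treated Pol beta (10 nM, 15 min preincubation, room temperature); plates read at 0 min and 10 min. Normalized concentration-effect data fitted by four-parameter Hill equation.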
Pol iota inh – DNA polymerase iota (human) inhibition. Potency, µM (titrated, usually from 115 µM), for the others: at the highest dose activity, negative = inhibition, hits mostly inhibitors. Pol iota fluorescent replication assay, 10 min. Q9UNA4. AID 588590. 1% of 390,000 active
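Fluorescent replication assay read twice, at 0 min and 10 min after adding 50 nM (final) substrate. Enzyme (10 nM) and compounds were first incubated 15 min at room temperature; enzyme-free buffer wells were negative controls.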
APEX1 inh – blocks human APE1 abasic DNA cleavage. 0.35% of 350,000 active. AID 2517. Potency, µM (series often up to 65.8 µM), without a hit: at the top dose activity change, negative = inhibition, actives largely listed as inhibitors. recombinant APE1, TAMRA/BHQ-2 abasic DNA cleavage fluorescence;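 also: plate controls were vehicle for no effect and reference inhibitor for full effect; nearly all actives have a fitted effect of over 55% in size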
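APE1 at 0.75 nM final was preincubated with compound 15 min at room temperature, then 50 nM double-stranded THF abasic-site substrate (5'-TAMRA/3'-BHQ-2) was added. Fluorescence (ex 525/em 598 nm) was read kinetically; third-minus-first read gave activity.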
Pol eta inh – inhibitors of human DNA polymerase eta; Potency, µM (top dose mostly 114 µM), inactives show top-dose activity change, negative = inhibition, usual class: inhibitors; Q9Y253; 1.2% of 390,000 active; recombinant Pol eta, fluorescent DNA replication assay; AID 588591; also: % is scaled to controls: 0 for no effect and ±100 for the full control effect
Target sequence (Q9Y253 whole entry, looked up): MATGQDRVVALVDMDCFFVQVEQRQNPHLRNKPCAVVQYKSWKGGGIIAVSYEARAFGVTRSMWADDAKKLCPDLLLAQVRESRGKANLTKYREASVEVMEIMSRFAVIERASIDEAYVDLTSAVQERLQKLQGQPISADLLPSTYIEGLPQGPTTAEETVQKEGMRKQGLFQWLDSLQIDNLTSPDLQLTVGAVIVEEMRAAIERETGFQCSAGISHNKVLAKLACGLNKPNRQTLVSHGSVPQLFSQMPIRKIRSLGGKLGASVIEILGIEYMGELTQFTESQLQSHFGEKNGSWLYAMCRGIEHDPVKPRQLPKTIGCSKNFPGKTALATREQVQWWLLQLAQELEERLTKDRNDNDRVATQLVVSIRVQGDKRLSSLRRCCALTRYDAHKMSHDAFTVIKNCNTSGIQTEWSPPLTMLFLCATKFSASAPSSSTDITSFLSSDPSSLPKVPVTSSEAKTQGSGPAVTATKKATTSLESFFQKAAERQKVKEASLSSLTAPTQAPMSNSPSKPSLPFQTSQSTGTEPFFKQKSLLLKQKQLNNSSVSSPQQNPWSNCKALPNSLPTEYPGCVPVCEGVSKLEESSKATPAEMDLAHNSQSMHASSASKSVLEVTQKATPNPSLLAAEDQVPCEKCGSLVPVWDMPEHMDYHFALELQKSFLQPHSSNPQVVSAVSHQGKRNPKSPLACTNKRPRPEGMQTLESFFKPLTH
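Pol eta (10 nM) was preincubated with compounds for 15 min at room temperature, after which fluorescent replication substrate (50 nM final) was added to start the reaction. Fluorescence was read kinetically at 0 and 10 min.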
POLK inh – blocks human DNA polymerase kappa activity | 0.53% of 400,000 active | Q9UBT6 | purified Pol kappa, fluorescent DNA synthesis assay, 10 min | Potency, µM (highest dose often 107 µM), for inactives: at the highest dose activity, negative = inhibition, most hits filed as inhibitors; also: % is scaled to controls: 0 for no effect and ±100 for the full control effect
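Fluorescent qHTS in 1536-well format: enzyme (10 nM) and compound sat 15 min at room temperature before 50 nM substrate (final) was added. Signal taken at 0 and 10 min; no-enzyme buffer wells were negative controls.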
* hit, by the source's call; ? = inconclusive; . = no result given; [ ] = remark or other dose. Calls follow the shape of the dose curve; as a rule, active = well fitted curve in the direction sought with a large enough effect; inconclusive = small, poorly fitted or top-dose-only effect, or another doubt; inactive = no such curve, though single readings can be large; an effect the other way counts as inactive or inconclusive. Potency is read from the fitted curve at half-maximal effect.

SMILES | L3MBTL1 inh | POLB inh | Pol iota inh | APEX1 inh | Pol eta inh | POLK inh
O=C(c1cccc2ccccc12)N1CCN(S(=O)(=O)c2ccccc2)CC1 | . | . | -1% | . | . | 7%
O=C(O)CCN1CC2([N+](=O)[O-])CC=C(OCCO)C([N+](=O)[O-])(C1)C2 (configuration not stated) | . | 0% | ? | -3% | -6% | -4%
CC1=C(C(=O)OC(C)C)C(c2ccco2)NC(=O)N1 (configuration not stated) | ? | 50µM* | ? | 0% | ? | -13%
Cc1ccc(-c2nn(CC(=O)Nc3cccc(C(F)(F)F)c3)c(=O)c3ccccc23)cc1 | . | 2% | 12% | . | -17% | -5%
CC1CCN(c2ccc(C(=O)O)cc2N)CC1 | -3% | ? | ? | -3% | 18µM* | -17%
O=C(NCCc1ccccc1)c1c[nH]c2ccc(S(=O)(=O)Nc3ccccc3F)cc2c1=O | . | ? | ? | . | ? | -29%
CC1NC(=O)NC1CCCCCC(=O)Nc1ccc(F)c(Cl)c1 (configuration not stated) | 0.32µM* | 21% | -14% | -4% | -4% | -5%
CS(=O)(=O)Nc1cccc(-c2ccc3ncnc(NCc4cccnc4)c3c2)c1 | . | . | . | 10% | . | 3%[60.1 µM]
Cc1cccc(NC(=O)C(C)OC(=O)c2ccccc2NS(=O)(=O)c2cc(C)c(C)c([N+](=O)[O-])c2)c1 (configuration not stated) | -12% | 27% | 42% | -3% | -23% | -3%
CN(C)c1ccc(/C=C(\C#N)C(=O)Nc2nc3c(s2)CCN(Cc2ccccc2)C3)cc1 | . | 10% | 20µM* | 1% | ? | -3%
COc1ccc(CCNC(=O)c2c[nH]n3c(=O)c(Cc4ccccc4Cl)c(C)nc23)cc1OC | . | 79µM* | -18% | . | . | 6%[60.1 µM]
CC1=Nc2cc(C(=O)O)ccc2Sc2ccc(Br)cc21 | -3% | 1% | ? | ? | 50µM* | ?
COc1cc(C(=O)N/N=C/c2ccc3c(c2)c2ccccc2n3C)ccc1O | . | 25µM* | 18µM* | 10% | 16µM* | ?
Nc1ccc(C(=O)Nc2ccc(Nc3ccncc3)cc2)c([N+](=O)[O-])c1 | . | . | . | . | -8% | .
COc1ccc(S(=O)(=O)N2CCN(CC(=O)Nc3sccc3C(N)=O)CC2)cc1OC | -1% | . | 6% | 8% | -10% | 3%
Nc1nc2c(c(=O)[nH]1)N(C=O)C(CNc1ccc(C(=O)N[C@@H](CCC(=O)O)C(=O)O)cc1)CN2 (some centres not stated) | . | . | . | 11%[21 µM] | . | .
CCCC(=O)Nc1sc(C)c(C)c1C#N | -1% | -11% | 78% | 1% | -19% | 4%
COc1ccc(CCn2c(C)cc(C(=O)COC(=O)c3ccc(NC(=O)CC#N)cc3)c2C)cc1 | . | 13% | ? | -5% | 79µM* | ?
O=S(=O)(O)c1ccc2nc(-c3ccccc3)[nH]c2c1 | . | . | . | . | . | 6%[19.4 µM]
N=C1/C(=C/c2coc3ccccc3c2=O)C(=O)N=C2SC(c3ccco3)=NN12 | ? | -112% | ? | 11% | 3.2µM* | ?
c1coc(-c2nc3cc4ccccc4cc3nc2-c2ccco2)c1 | . | . | 8.9µM* | . | . | 40µM*
Cc1ccc2nc(/C(C#N)=C/c3ccc(O)c(O)c3)[nH]c2c1 | . | ? | ? | 6% | ? | ?
CC(C)CNC(=O)COC(=O)c1c2c(nc3ccccc13)/C(=C/c1cccs1)CC2 | ? | 18µM* | ? | -7% | ? | -8%
O=C(O)c1cc2cc(Cl)cc(Cl)c2oc1=O | -5% | 79µM* | ? | -6% | ? | ?
CC1=NN(C(=O)c2ccncc2)C(=O)C1N=Nc1ccc2ccccc2c1 (configuration not stated) | . | . | 89µM* | . | ? | ?
SMILES | L3MBTL1 inh | POLB inh | Pol iota inh | APEX1 inh | Pol eta inh | POLK inh
Cn1c(=O)c2c(SCC(=O)NCc3ccco3)nc(-c3ccccc3)nc2n(C)c1=O | . | 0% | ? | . | -8% | 2%[60.1 µM]
COc1cccc2sc(NN)nc12 | . | -8% | 41% | -4% | 2% | -7%
COc1cccc(NC(=O)C2CCN(c3nnc(C)c4c(C)n(-c5ccccc5)nc34)CC2)c1 | . | -28% | -19% | . | -8% | -9%[60.1 µM]
Cc1ccc2c(/C=C/c3ccc(N(C)C)cc3)ccnc2c1 | . | . | 12% | . | . | -16%
S=c1[nH]nc(-c2ccccn2)n1/N=C/c1ccc(-c2ccccc2Br)o1 | . | 50µM* | 79µM* | 12% | -6% | 5%
Cc1ccc(C)c(N2C(=N)S/C(=C\c3ccc(-c4ccccc4C(=O)O)o3)C2=O)c1 | ? | ? | 14µM* | ? | 22µM* | ?
CCOC(=O)/C(N=Nc1ccc(C(=O)O)cc1[N+](=O)[O-])=C(\C)O | -7% | -26% | ? | -11% | -9% | -14%
CC(C)(C)C(=O)COC(=O)c1c2c(nc3ccccc13)CCC2 | ? | 18µM* | ? | 10% | 79µM* | -11%
O=C(O)CCCC/C=C(\c1ccccc1)c1cccnc1 | . | . | . | . | . | 5%[19.4 µM]
COc1ccc(OCC(=O)N(C)CC2COc3ccccc3O2)cc1 (configuration not stated) | -3% | . | 6% | 9% | -3% | -11%
N=C1C(c2nc3ccccc3s2)=C(O)CN1NC(=O)c1ccco1 | -2% | 25µM* | ? | ? | -4% | -35%
CCCN(CCC)C(=O)c1cc2c(=O)n3cccc(C)c3nc2n1C | . | -3% | 9% | . | -15% | -7%
O=C1c2cc(Br)ccc2N(Cc2ccc(Br)cc2)S(=O)(=O)C1c1cc(Cl)c(Cl)cc1[N+](=O)[O-] (configuration not stated) | ? | . | ? | -29% | 22µM* | ?
Cc1noc(C(=O)Nc2ccc(F)c(Cl)c2)c1Cl | . | 53% | 60% | -3% | -6% | -1%
O=C(N/N=C/c1cccc([N+](=O)[O-])c1)c1cc(-c2ccccc2)nc2ccccc12 | 0% | 11% | -1% | 2% | -7% | -1%
CC(Cc1ccc(O)c(O)c1)C(C)Cc1ccc(O)c(O)c1 (configuration not stated) | . | . | 45µM* | ? | 28µM* | 10µM*
CNc1cc(OC)c(C(=O)N[C@H]2CCN(Cc3ccccc3)[C@H]2C)cc1Cl | . | . | . | -5% | . | .
COc1ccc(C(=O)Nc2cccc(/C=C(\CCC(=O)O)c3nc4ccccc4s3)c2)cc1 | . | ? | ? | ? | 56µM* | ?
Cc1cc(C)n2nc(CNC(=O)c3ccc(Cl)cc3)nc2n1 | . | ? | -10% | . | -5% | -4%
O=C(CN1C(=O)C(=O)N(Cc2ccco2)C1=O)Nc1ccccc1 | -24% | . | ? | -32% | 20µM* | -31%
